Test results published in the OligoGym collection.

Target: DMKN
Assay: pooled miR-30 sensor sort-seq; sequence = guide strand
Conditions: shRNA
Further: reference of the scale not given here.

**Q.** With TGACTGAGTACTTCCCACCATA as the sequence, how does the sensor-assay potency score (higher = more potent) read?
**A.** The sensor-assay potency score (higher = more potent) was -1.25.

**Q.** Which sensor-assay potency score (higher = more potent) does the source give for TTGTTGTTGTCACCATTGCTGC here?
**A.** The sensor-assay potency score (higher = more potent) was -0.932.

**Q.** For TGTAATTGTAGTTCTGATCGGC, which sensor-assay potency score (higher = more potent) is on record?
**A.** Its sensor-assay potency score (higher = more potent) is 0.784.

**Q.** With TAGTTCTGATCGGCTCTGCCTG as the sequence, how does the sensor-assay potency score (higher = more potent) read?
**A.** The sensor-assay potency score (higher = more potent) was -0.576.

**Q.** How did the sensor-assay potency score (higher = more potent) turn out when TTGTTGTCACCATTGCTGCCAC was run?
**A.** The sensor-assay potency score (higher = more potent) was -0.584.

**Q.** Which sensor-assay potency score (higher = more potent) does the source give for TCGAATGACATCTTCTGCCTGT here?
**A.** The sensor-assay potency score (higher = more potent) was 0.442.

**Q.** Which sensor-assay potency score (higher = more potent) does the source give for TTCTGTTTGAAATCCTCCCAGA here?
**A.** Its sensor-assay potency score (higher = more potent) is -0.45.

**Q.** How did the sensor-assay potency score (higher = more potent) turn out when TTTGCAGGGGTCTTGACTGAGT was run?
**A.** The sensor-assay potency score (higher = more potent) was -1.13.

Target: DMRT3
Assay: as above
Conditions: shRNA

**Q.** For TAGACTCTCAGGTTCTGCGGAA, which sensor-assay potency score (higher = more potent) is on record?
**A.** The sensor-assay potency score (higher = more potent) was -0.423.

**Q.** With TACATTGACATTACACATGTTT as the sequence, how does the sensor-assay potency score (higher = more potent) read?
**A.** The sensor-assay potency score (higher = more potent) was -0.269.

**Q.** For TTACTCTTTGCCACATCTGGGG, which sensor-assay potency score (higher = more potent) is on record?
**A.** The sensor-assay potency score (higher = more potent) was -0.22.

**Q.** How did the sensor-assay potency score (higher = more potent) turn out when TACATTAACCTGACAAAGCTTA was run?
**A.** Its sensor-assay potency score (higher = more potent) is 0.0811.

**Q.** For TACTCTTTGCCACATCTGGGGA, which sensor-assay potency score (higher = more potent) is on record?
**A.** Its sensor-assay potency score (higher = more potent) is -0.96.

**Q.** With TTGCAACAGAACCACTTCCTTT as the sequence, how does the sensor-assay potency score (higher = more potent) read?
**A.** Its sensor-assay potency score (higher = more potent) is -0.544.

**Q.** With TTTGACACAAATGGACACCCAT as the sequence, how does the sensor-assay potency score (higher = more potent) read?
**A.** Its sensor-assay potency score (higher = more potent) is 0.206.

**Q.** How did the sensor-assay potency score (higher = more potent) turn out when TTGTCTCTGAAAACTGTCCAAG was run?
**A.** The sensor-assay potency score (higher = more potent) was -0.806.

**Q.** TTTTTTAACACTTCAAGCGGCG was tested. Which sensor-assay potency score (higher = more potent) did it give?
**A.** Its sensor-assay potency score (higher = more potent) is -0.226.

**Q.** With TTGACACAAATGGACACCCATC as the sequence, how does the sensor-assay potency score (higher = more potent) read?
**A.** The sensor-assay potency score (higher = more potent) was -1.32.

**Q.** How did the sensor-assay potency score (higher = more potent) turn out when TTTGTCACTGAAGACCTCTGTA was run?
**A.** Its sensor-assay potency score (higher = more potent) is 0.155.

Target: DMRTC2
Assay: as above
Conditions: shRNA

**Q.** Which sensor-assay potency score (higher = more potent) does the source give for TTTGTGACACTCGCAAGCCTGG here?
**A.** The sensor-assay potency score (higher = more potent) was -0.968.

**Q.** How did the sensor-assay potency score (higher = more potent) turn out when TCAGAGTTGAGTGTGTGCGGGG was run?
**A.** The sensor-assay potency score (higher = more potent) was -0.0492.

**Q.** With TAGCTGAAGAGGGTCTGGGGTG as the sequence, how does the sensor-assay potency score (higher = more potent) read?
**A.** The sensor-assay potency score (higher = more potent) was -1.25.

**Q.** Which sensor-assay potency score (higher = more potent) does the source give for TCTGAGGGACCAGATGTCCGGG here?
**A.** The sensor-assay potency score (higher = more potent) was -1.06.

**Q.** ATATGCAGAGCAACAGAGGGGG was tested. Which sensor-assay potency score (higher = more potent) did it give?
**A.** Its sensor-assay potency score (higher = more potent) is -0.319.

**Q.** With TTCTGAAGTGGTTGGGAGCTTT as the sequence, how does the sensor-assay potency score (higher = more potent) read?
**A.** Its sensor-assay potency score (higher = more potent) is -0.576.

**Q.** For ATTTGTGACACTCGCAAGCCTG, which sensor-assay potency score (higher = more potent) is on record?
**A.** The sensor-assay potency score (higher = more potent) was -0.869.

**Q.** How did the sensor-assay potency score (higher = more potent) turn out when ACACATTTGTGACACTCGCAAG was run?
**A.** Its sensor-assay potency score (higher = more potent) is -1.72.

**Q.** How did the sensor-assay potency score (higher = more potent) turn out when TCAGTACTGGGTGAGATCCTGG was run?
**A.** Its sensor-assay potency score (higher = more potent) is -0.163.

**Q.** TATCAGAGTTGAGTGTGTGCGG was tested. Which sensor-assay potency score (higher = more potent) did it give?
**A.** Its sensor-assay potency score (higher = more potent) is -0.137.

**Q.** How did the sensor-assay potency score (higher = more potent) turn out when TTGTGACACTCGCAAGCCTGGA was run?
**A.** Its sensor-assay potency score (higher = more potent) is -1.29.

**Q.** For TATGCAGAGCAACAGAGGGGGC, which sensor-assay potency score (higher = more potent) is on record?
**A.** Its sensor-assay potency score (higher = more potent) is -1.35.

Target: DMXL1
Assay: as above
Conditions: shRNA

**Q.** Which sensor-assay potency score (higher = more potent) does the source give for TTTCTAAATAGTATCTACTTAA here?
**A.** Its sensor-assay potency score (higher = more potent) is -0.599.

**Q.** How did the sensor-assay potency score (higher = more potent) turn out when TTTGTTTCTGAAAACACTGCTA was run?
**A.** Its sensor-assay potency score (higher = more potent) is 0.164.

**Q.** For TTACACATTCTACTTTAGGCAA, which sensor-assay potency score (higher = more potent) is on record?
**A.** Its sensor-assay potency score (higher = more potent) is -0.183.

**Q.** For TAATTCTTGCTTTACCTCCAGG, which sensor-assay potency score (higher = more potent) is on record?
**A.** The sensor-assay potency score (higher = more potent) was -0.447.

**Q.** Which sensor-assay potency score (higher = more potent) does the source give for TACATTTCTAAATAGTATCTAC here?
**A.** The sensor-assay potency score (higher = more potent) was -0.076.

**Q.** How did the sensor-assay potency score (higher = more potent) turn out when AAATAGTACATAATTGTCCCAT was run?
**A.** Its sensor-assay potency score (higher = more potent) is 0.365.

**Q.** TTGACTGCTTTCACATTTGTTT was tested. Which sensor-assay potency score (higher = more potent) did it give?
**A.** Its sensor-assay potency score (higher = more potent) is -0.678.

**Q.** For ATTACTTACACATTCTACTTTA, which sensor-assay potency score (higher = more potent) is on record?
**A.** The sensor-assay potency score (higher = more potent) was -0.377.

**Q.** With TTATTTGAAAATTAGGATGGGA as the sequence, how does the sensor-assay potency score (higher = more potent) read?
**A.** Its sensor-assay potency score (higher = more potent) is 0.431.
